The record followed here is PubChem BioAssay.

As usually defined, the inhibition is the change of the read-out against control, counted positive when it falls.

Assay [1] in a line: inhibitors of TNFa-induced NFkB p65 translocation, primary screen, imaging, HUVEC, MLSMR starter and 10KST1 sets (AID 438;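 active = inhibition above 20% together with a positive visual image hit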;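 note: compound added about 3h40 before a 20 min TNFalpha stimulation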;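 for inhibition: signal is the nuclear over cytoplasmic p65 intensity ratio per well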). Conditions: HUVEC TNFa-induced p65 nuclear translocation; cell count: measured here: nuclei count (cytotoxicity indicator), at 2.08 µM; inhibition: at 2 µM, stronger effect = higher value, 0% TNFa-plus-vehicle, 100% no-TNFa wells.
Assay [2] is described as follows: reduction of polyQ htt aggregates in cells – imaging, exon1htt(103Q)mCFP cells, high-content imaging, primary screen (AID 483;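 active = visual image review flags a hit and inhibition of aggregation exceeds 20%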;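 note: compound exposure lasted 3 days before fixation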;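 for nuclei count: percent of the per-plate median nuclei count of sample wells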). To be noted: exon1htt(103Q)mCFP cell line, aggregate imaging, at 2 µM; inhibition of aggregation: stronger effect = higher value; nuclei count: measured here: cell count, toxicity.
The nature of assay [3]: endothelial E-selectin expression blockers – imaging, HUVEC, immunofluorescence, MLSMR starter and 10KST1 sets, primary screen (AID 487;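 active = visually confirmed hit in the image check and inhibition above 20%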;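 for inhibition: signal is fraction of cell area covered by stained E-selectin grains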;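 for nuclei count: 100% = median nuclei count of all wells on the same plate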). Conditions: HUVEC TNFalpha-induced E-selectin immunofluorescence imaging, at 2 µM; inhibition: stronger effect = higher value; nuclei count: measured here: cell number, toxicity.
The target of assay [4] is Voltage-gated potassium channel subunit beta-2 (Rattus norvegicus) (UniProt P62483). Kind of assay: inhibitors of rat Kvbeta2 reductase activity – biochemical, NADPH fluorescence, primary screen (AID 622;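 active = fluorescence slope higher than the sample average by over 3 SD, cut at about -0.22 in these data, passing the limit was not always enough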;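 note: slope of raw intensity against log time taken from 70 to 1610 s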). Conditions: recombinant KvBeta, 4-cyanobenzaldehyde reduction, at 10 µM, stronger effect = higher value.
Chain of Voltage-gated potassium channel subunit beta-2 (Rattus norvegicus) (P62483 whole entry, looked up): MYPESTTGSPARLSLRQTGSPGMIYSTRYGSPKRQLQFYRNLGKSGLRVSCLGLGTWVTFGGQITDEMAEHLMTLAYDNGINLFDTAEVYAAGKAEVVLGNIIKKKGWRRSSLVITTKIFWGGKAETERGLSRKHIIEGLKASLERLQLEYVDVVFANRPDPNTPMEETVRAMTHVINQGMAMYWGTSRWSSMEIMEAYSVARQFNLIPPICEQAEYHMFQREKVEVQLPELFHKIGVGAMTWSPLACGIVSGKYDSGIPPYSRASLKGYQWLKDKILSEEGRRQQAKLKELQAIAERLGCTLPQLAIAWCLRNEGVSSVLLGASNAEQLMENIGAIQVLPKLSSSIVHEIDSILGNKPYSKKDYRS
The target is the same in assay [5]. Kind of assay: enhancers of rat Kvbeta2 NADPH turnover – biochemical, NADPH fluorescence, primary screen (AID 623;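 active = NADPH fluorescence slope more negative than the mean of all samples by about 3 SD, 99.7% confidence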;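 note: fluorescence intensity change per second fitted from 20 to 320 s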). Conditions: Recombinant KvBeta, NADPH fluorescence decrease slope, 10 min; at 10 µM; stronger effect = lower value.
For assay [6], the target named is Alpha-2C adrenergic receptor (Homo sapiens) (UniProt P18825). In words: compounds altering alpha2C-coupled GIRK flux – cell-based, HEK293 alpha2C/GIRK1/2, thallium flux, primary screen (AID 624;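 active = fluorescence slope after compound addition differing from the mean of all screened samples at 99.7% confidence, in either direction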;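 note: slope of fluorescence ratio to pre-addition baseline per second over 15 to 24 s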). To be noted: thallium flux BTC fluorescence, at 10 µM, actives lie on both sides.
Chain of Alpha-2C adrenergic receptor (Homo sapiens) (P18825 whole entry, looked up): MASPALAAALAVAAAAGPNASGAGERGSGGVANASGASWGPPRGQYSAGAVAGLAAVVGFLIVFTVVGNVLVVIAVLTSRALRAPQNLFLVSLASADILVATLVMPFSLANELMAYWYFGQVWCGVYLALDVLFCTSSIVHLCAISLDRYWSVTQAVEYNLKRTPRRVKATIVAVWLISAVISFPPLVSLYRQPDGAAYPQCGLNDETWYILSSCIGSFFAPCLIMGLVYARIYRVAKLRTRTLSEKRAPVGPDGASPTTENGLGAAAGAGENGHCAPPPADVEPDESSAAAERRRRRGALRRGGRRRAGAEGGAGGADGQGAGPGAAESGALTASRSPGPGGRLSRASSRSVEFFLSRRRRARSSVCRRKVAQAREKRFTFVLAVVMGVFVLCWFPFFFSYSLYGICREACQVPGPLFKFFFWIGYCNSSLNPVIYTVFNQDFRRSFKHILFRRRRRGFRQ
Assay [7] can be described thus: blockers of RIG-like receptor reporter activation – cell-based, Sendai virus stimulus, luciferase, 10K MLSCN set, TLR/RLR signaling modifier project, primary screen (AID 602276;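 active = inhibition at or above 50% at 10 µM; inactive = inhibition below 50%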;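 note: firefly luciferase from ISG56 promoter only with Renilla not read in this screen; 0% = Sendai virus plus DMSO and 100% = medium plus DMSO without virus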). Conditions: HEK293 RL24 IRF3 luciferase reporter, at 10 µM, stronger effect = higher value. In general terms: Reporter assays use an easily measured gene product as a stand-in for the process of interest.

A short description of assay [8]: TLR3 IRF3 reporter activation blockers – cell-based, poly I:C stimulus, luciferase, 10K MLSCN set, primary screen (AID 602277). Conditions: HEK293-TLR3 RL24 IRF3 luciferase reporter, at 10 µM, stronger effect = higher value.

The source made the active and inactive calls.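 Rule for the calls, unless noted: active = inhibition of the reporter signal at or above 50%; inactive = inhibition below 50%.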 Where a SMILES comes first, the peptide text is derived from it. The star is where a group is joined. Boc = CC(C)(C)OC(=O)*

Turning to `COc1cc(Br)cc(CN2CCN(C/C=C/c3ccccc3)CC2)c1O`, the cell count in assay [1] was 273. The inhibition in assay [1] was 5.8% (inactive); in assay [3] it was 3% (inactive); in assay [7], -0.336% (inactive); in assay [8] it was -8.7% (inactive). The inhibition of aggregation in assay [2] is -5% (inactive). The nuclei count stood at 98.5% in assay [2] and 108% in assay [3]. In assay [4], the fluorescence slope was -0.606 (inactive). The NADPH fluorescence slope in assay [5] is -8.8e-06 (inactive). Further, the slope in assay [6] was 0.00359 (inactive).

Consider `COC(=O)C1(C#N)C(c2ccccc2)C1(C(=O)OC)C(=O)OC` (centres undefined), for which, in assay [1], the cell count turned out to be 450. For the same compound, the inhibition in assay [1] is 2.6% (inactive); in assay [3], -21.2% (inactive); in assay [7], 13.2% (inactive); in assay [8], 26.1% (inactive). Moreover, the inhibition of aggregation in assay [2] was -8.3% (inactive). Besides, the nuclei count in assay [2] came to 103%; in assay [3], 118%. Moreover, in assay [4], the fluorescence slope is -0.522 (inactive). For the same compound, the NADPH fluorescence slope in assay [5] was -2.1e-05 (inactive). In addition, in assay [6], the slope was 0.00516 (inactive).

Take `Cc1nnc(NC(=O)CSc2cn(CCNC(=O)c3ccccc3)c3ccccc23)s1`: the cell count in assay [1] was found to be 651. For the same compound, the inhibition in assay [1] was -9.6% (inactive); in assay [3], -12.7% (inactive); in assay [7], -1.29% (inactive); in assay [8], -44.3% (inactive). Moreover, the inhibition of aggregation in assay [2] was 28.2% (inactive). Moreover, the nuclei count in assay [2] was determined as 70.8%; in assay [3] it was 106%. In assay [4], the fluorescence slope was -0.452 (inactive). Moreover, the NADPH fluorescence slope in assay [5] was 5.8e-06 (inactive). The slope in assay [6] is 0.00437 (inactive).

Regarding `Cn1c(=O)c2c(ncn2CC(=O)OCC(=O)NC2CCCc3ccccc32)n(C)c1=O` (centres undefined), the cell count in assay [1] stood at 392. For the same compound, the inhibition is 2.7% (inactive) in assay [1], -85.1% (inactive) in assay [3], 2.45% (inactive) in assay [7] and 22.5% (inactive) in assay [8]. Moreover, the inhibition of aggregation in assay [2] was 23.7% (inactive). For the same compound, the nuclei count was found to be 64.6% in assay [2] and 112% in assay [3]. Further, the fluorescence slope in assay [4] is -0.616 (inactive). Further, in assay [5], the NADPH fluorescence slope was 2.2e-06 (inactive). Moreover, the slope in assay [6] was 0.00842 (inactive).

`CCCc1cc(C(=O)Nc2ccc(C(C)=O)cc2)no1`: the cell count in assay [1] was determined as 566. For the same compound, the inhibition was -4.4% (inactive) in assay [1], -58.4% (inactive) in assay [3], 15.4% (inactive) in assay [7] and -5.79% (inactive) in assay [8]. In addition, the inhibition of aggregation in assay [2] is 1.1% (inactive). Also, the nuclei count in assay [2] is 128%; in assay [3] it was 110%. For the same compound, the fluorescence slope in assay [4] is -0.559 (inactive). For the same compound, the NADPH fluorescence slope in assay [5] is 1.4e-06 (inactive). For the same compound, the slope in assay [6] was 0.00619 (inactive).

`Cc1c(C#N)c2ccccc2n1CC(=O)N1CCc2ccccc2C1`: the cell count in assay [1] came to 583. In addition, the inhibition in assay [1] is 6% (inactive); in assay [3], 11.5% (inactive); in assay [7] it was -9.66% (inactive); in assay [8], 21.9% (inactive). Also, in assay [2], the inhibition of aggregation was 8.7% (inactive). The nuclei count in assay [2] came out at 95.3%; in assay [3], 114%. Moreover, the fluorescence slope in assay [4] was -0.581 (inactive). Further, the NADPH fluorescence slope in assay [5] is -4.4e-05 (inactive). The slope in assay [6] is 0.00747 (inactive).

In the case of `O=C(CN1C(=O)COc2ccccc21)N(Cc1cccnc1)Cc1ccccc1F`, the cell count in assay [1] came to 661. Also, the inhibition in assay [1] is -2.9% (inactive); in assay [3] it was -6.3% (inactive); in assay [7], 15.9% (inactive); in assay [8], 32.6% (inactive). In addition, the inhibition of aggregation in assay [2] was -5.5% (inactive). Also, the values for the nuclei count in assay [2] and in assay [3] were 77.4% and 106%, respectively. For the same compound, in assay [4], the fluorescence slope is -0.324 (inactive). In assay [5], the NADPH fluorescence slope was -5.8e-05 (inactive). Besides, the slope in assay [6] was 0.00465 (inactive).

For the compound `CN(C)c1cccc2c(S(=O)(=O)Nc3ccccn3)cccc12`, the cell count in assay [1] is 679. For the same compound, the inhibition in assay [1] was 11.1% (inactive); in assay [3], 22.1% (inactive); in assay [7] it was 11.3% (inactive); in assay [8] it was 19.3% (inactive). In addition, the inhibition of aggregation in assay [2] was 11.7% (inactive). Also, the results for the nuclei count in assay [2] and in assay [3] were 101% and 86.9%, respectively. Moreover, the fluorescence slope in assay [4] was -0.318 (inactive). The NADPH fluorescence slope in assay [5] was -1.7e-05 (inactive). The slope in assay [6] is 0.00542 (inactive).

Take `Cc1cc(Cl)ccc1OCCCC(=O)NO`: in assay [1], the cell count was found to be 375. Also, the inhibition in assay [1] was 0.8% (inactive); in assay [3], -31.4% (inactive); in assay [7] it was 9.52% (inactive); in assay [8], -4.29% (inactive). The inhibition of aggregation in assay [2] is -15% (inactive). For the same compound, the nuclei count in assay [2] was 65.5%; in assay [3], 108%. The fluorescence slope in assay [4] is -0.31 (inactive). Besides, the NADPH fluorescence slope in assay [5] is -1.1e-05 (inactive). Also, the slope in assay [6] is 0.00525 (inactive).

Take `CCOC(=O)c1[nH]c(C)c(C(=O)NC)c1C`: the cell count in assay [1] stood at 627. Moreover, the inhibition in assay [1] was -1.3% (inactive); in assay [3] it was -37.7% (inactive); in assay [7], 9.49% (inactive); in assay [8], 27.6% (inactive). For the same compound, the inhibition of aggregation in assay [2] is 0.2% (inactive). Further, the nuclei count in assay [2] is 105%; in assay [3], 103%. Further, the fluorescence slope in assay [4] was -0.563 (inactive). For the same compound, the NADPH fluorescence slope in assay [5] is -1.3e-05 (inactive). The slope in assay [6] is 0.00529 (inactive).

Take `COc1cccc(C(=O)Nc2cc(C)c3c(=O)oc4ccccc4c3n2)c1`: in assay [1], the cell count turned out to be 526. Moreover, the inhibition is 0.3% (inactive) in assay [1], -0.1% (inactive) in assay [3], 10.3% (inactive) in assay [7] and 22.2% (inactive) in assay [8]. Besides, the inhibition of aggregation in assay [2] was 9.3% (inactive). The nuclei count in assay [2] was 93.9%; in assay [3] it was 92.8%. The fluorescence slope in assay [4] was -0.429 (inactive). In assay [5], the NADPH fluorescence slope was -3.7e-05 (inactive). Besides, the slope in assay [6] is 0.00602 (inactive).

For `COc1ccccc1N1C(=O)c2ccccc2NC1c1ccncc1` (centres undefined), in assay [1], the cell count is 427. The inhibition in assay [1] was 5.6% (inactive); in assay [3] it was -456% (inactive); in assay [7], -1.3% (inactive); in assay [8], 5.74% (inactive). Further, the inhibition of aggregation in assay [2] is -20.4% (inactive). In addition, the nuclei count in assay [2] was found to be 103%; in assay [3] it was 163%. In assay [4], the fluorescence slope was -0.437 (inactive). In assay [5], the NADPH fluorescence slope is -0.000349 (inactive). Further, in assay [6], the slope was 0.00578 (inactive).

On to `O=P1(O)C=C(c2ccccc2)NC(c2ccccc2)=C1`, for which the cell count in assay [1] came out at 405. Besides, the inhibition in assay [1] is 3.4% (inactive); in assay [3], -48% (inactive); in assay [7], 10.1% (inactive); in assay [8] it was 7.48% (inactive). Also, the inhibition of aggregation in assay [2] was -6.9% (inactive). Further, the nuclei count in assay [2] is 92.3%; in assay [3], 117%. Moreover, the fluorescence slope in assay [4] was -0.35 (inactive). Further, the NADPH fluorescence slope in assay [5] is -5e-07 (inactive). The slope in assay [6] is 0.00466 (inactive).

Regarding `CSCCC(NC(=O)OC(C)(C)C)C(=O)NC(CC(C)C)C(N)=O` (stereo not drawn) (Boc-Met-Leu-NH2; configuration not given here), the cell count in assay [1] worked out at 396. The inhibition in assay [1] was -2.1% (inactive); in assay [3], 7.9% (inactive); in assay [7], 5.67% (inactive); in assay [8], 22% (inactive). In addition, in assay [2], the inhibition of aggregation was -0.6% (inactive). In addition, the nuclei count in assay [2] worked out at 114%; in assay [3], 101%. In assay [4], the fluorescence slope is -0.577 (inactive). Besides, in assay [5], the NADPH fluorescence slope is 3.1e-05 (inactive). Also, the slope in assay [6] is 0.00653 (inactive).
